TIM10 inh – growth inhibitors of isogenic TIM10 control yeast, primary screen, counter-screen for tim10-1 yeast inhibitor project, luminescence, uHTS; 330,000 compounds, 1.4% hits; inhibition, % at 10 µM; AID 463195, 2010; S. cerevisiae TIM10 strain growth, BacTiter-Glo luminescence, 24 h;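 active = inhibition of 40% or more at the single tested concentration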;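 note: wild-type TIM10 isogenic control strain grown at permissive 25 °C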
tim10-1 inh – growth inhibitors of tim10-1 mutant yeast, primary screen, luminescence, uHTS | inhibition, % at 20 µM | S. cerevisiae tim10-1 ts strain growth, BacTiter-Glo, 24 h | 330,000 compounds, 2.2% hits;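 active = inhibition of at least 40%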;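 note: mutant grown at 25 °C; 0% = DMSO wells with yeast and 100% = wells holding no yeast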
V-ATPase pHluor – regulators of yeast V-ATPase proton pumping, primary screen, pHLuorin cytosolic pH fluorescence | AID 504577, 2011 | S. cerevisiae | 350,000 compounds, 0.37% hits | response, % at 10 µM; in the data active = response mostly above about 7.3%, no sharp cut-off; inactive = mostly below about 5.4%; note: actives read high
NALP1 inh – NALP1 inflammasome inhibitors in reconstituted yeast, colorimetric, S. cerevisiae, triplicate retest | inhibition, % at 10 µM | S. cerevisiae NALP1/ASC/caspase-1 growth, X-gal OD620, 72 h | AID 2071, 2009 | 280,000 compounds, 0.61% hits; in the data active = inhibition mostly above about 24%, no sharp cut-off; inactive = mostly below about 32%
NALP3 yeast inh – NALP3 inflammasome inhibitors in reconstituted yeast, primary screen, luminescence, uHTS. Yeast reconstituted NLRP3/ASC/caspase-1, beta-gal luminescence, 24 h. inhibition, % at 10 µM. 330,000 compounds, 0.39% hits. AID 2825, 2010;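 active = inhibition of 50% or more; inactive = inhibition below 50%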;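 note: plate controls were induced DMSO wells for no effect and uninduced yeast grown without galactose for full effect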
tim23-1 inh – growth inhibitors of tim23-1 mutant yeast, primary screen, luminescence, uHTS | S. cerevisiae tim23-1 growth, BacTiter-Glo luminescence, 24 h | inhibition, % at 20 µM | 330,000 compounds, 1.3% hits;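 active = growth inhibition of the mutant yeast at or above 50%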;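 note: temperature-sensitive mutant grown at 25 °C; plate controls were DMSO-treated mutant yeast for no effect and medium wells lacking yeast for full effect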
* marks the source's active call; other numbers are inactive results; . = no result given. This is a sample that favours compounds with a hit; in the whole collection about 4.2% have one here.

SMILES | TIM10 inh | tim10-1 inh | V-ATPase pHluor | NALP1 inh | NALP3 yeast inh | tim23-1 inh
COc1ccc(NC(=O)CC2C(=O)N(c3ccc(OC)cc3)C(=O)N2CCc2cccs2)cc1 (stereo unspecified) | 8 | 33 | 3 | 34 | 13 | 10
COc1cc(C)ccc1N(CCCN1C(=O)c2cccc3cccc(c23)C1=O)C(=O)c1cccs1 | -6 | 18 | 1 | 21 | 4 | 23
COc1ccc(N2C(=O)C(CC(=O)Nc3ccccc3)N(Cc3cccs3)C2=O)cc1 (stereo unspecified) | 7 | 20 | 16* | 16 | 8 | 22
COc1ccc(CCNc2oc(COc3ccc(Br)cc3)nc2C#N)cc1OC | 15 | 22 | 10.0* | -9 | 10 | 39
COc1ccccc1C(=O)N1C(CC(=O)Nc2cc(Cl)ccc2C)C(=O)NC2CCCCC21 (stereo unspecified) | -12 | -13 | 2 | -3 | 6 | -8
O=C(CSc1nc2scc(-c3cccs3)c2c(=O)n1CCc1ccccc1)N1CCCC1 | . | . | -1 | . | . | .
Cc1cccc(N2C(=O)CC(Sc3nccc(C)n3)C2=O)c1 (stereo unspecified) | 1 | 24 | -1 | 6 | 13 | 14
Cc1ccc(/C=C(\C#N)C(=O)NCCN2CCOCC2)cc1 | -1 | 1 | -3 | 21* | 17 | 21
CC(=O)/C(N=Nc1ccc(OC(F)(F)F)cc1)=C(\C)O | -13 | -2 | 6 | . | 13 | -16
CC1(C)CC(=O)C2=C(C1)OC(N)=C(C#N)C2c1cn(-c2ccccc2)nc1-c1ccc(F)cc1 (stereo unspecified) | 27 | 18 | 1 | 32 | 7 | 8
Cc1[nH]nc2c1C(c1ccc3c(c1)OCO3)C(C#N)=C(N)O2 (stereo unspecified) | -3 | -5 | -3 | 20 | 18 | 19
Cc1nnsc1C(=O)NNS(=O)(=O)c1cc(C(F)(F)F)cc(C(F)(F)F)c1 | -11 | -4 | -2 | 19 | -4 | 0
CC1(C)CC(=O)C2=C(C1)C(c1cn(-c3ccccc3)nc1-c1ccccc1)C(C#N)=C(N)O2 (stereo unspecified) | 0 | 34 | -2 | 43* | 22 | 24
CCOc1cc(/C=N/NC(=O)C(C)Sc2ccccc2)ccc1O (stereo unspecified) | 12 | 6 | 0 | -7 | 1 | 8
CC(C)(C)c1ccc(C(=O)NCCC(=O)NC2=NCCS2)cc1 | -5 | -10 | -2 | . | 12 | 0
O=C(Nc1cccc2cccnc12)c1cccc2ccccc12 | 34 | 17 | -1 | -7 | 34 | 30
Cc1cccc(N2C(=O)CC(Sc3ncn[nH]3)C2=O)c1 (stereo unspecified) | 27 | 30 | 5 | 38* | 18 | 24
Cc1cc(C)n(-c2ccc(C(=O)NCc3ccc4c(c3)OCO4)cc2)n1 | 6 | 29 | 1 | -2 | 17 | 15
Cc1cc(NC(=O)CCC(=O)N(c2ccc(F)cc2)C2(C(=O)NC3CCCCC3)CCCC2)no1 | -2 | 6 | 3 | 2 | 6 | 14
Cc1ccc(S(=O)(=O)NCCCNS(C)(=O)=O)cc1 | -3 | 8 | 1 | -33 | 6 | 13
O=C(NCC(c1ccco1)N1CCCC1)c1ccc(-n2cccn2)cc1 (stereo unspecified) | -7 | -4 | 2 | . | 3 | -1
Cc1ccc(C)c(SCC(=O)Nc2cccnc2Cl)c1 | -3 | -25 | 0 | 33* | 35 | 12
CC(C)n1cc(-c2ccc(Cl)cc2)cc(C#N)c1=O | -13 | 8 | 1 | 31* | 4 | 1
CCN(CC)CC(C(=O)N(CC)CC)P(=O)(c1ccccc1)c1ccccc1 (stereo unspecified) | 12 | 12 | 8 | 42* | 21 | 12
CN1C(=O)SC(Nc2ccccc2C(=O)O)C1=O (stereo unspecified) | 9 | 9 | 3 | 12 | 10 | 17
SMILES | TIM10 inh | tim10-1 inh | V-ATPase pHluor | NALP1 inh | NALP3 yeast inh | tim23-1 inh
COc1cccc2cc(C(=O)NCc3ccc(Cl)cc3)c(=O)oc12 | 17 | 22 | -3 | 37* | -6 | 19
CCCn1c(=O)c2ccccc2n2c(SCC(=O)c3ccc(F)cc3)nnc12 | . | . | . | 42* | . | .
COc1cccc(/C=N/NC(=O)C(C)Sc2ccccc2)c1 (stereo unspecified) | -11 | 18 | -2 | 30* | 22 | -11
Cc1ccc(NC(=O)CSc2nnc(C)c(=O)n2N)cc1 | -5 | 5 | 1 | -11 | 3 | 4
C=CCn1cc(-c2ccc(Cl)cc2)cc(C#N)c1=O | 11 | 13 | 0 | 11 | 0 | 2
Cc1cccc2sc(N(CCCN(C)C)C(=O)c3sc4ccccc4c3Cl)nc12 | 16 | 20 | -1 | 54* | 23 | 11
CCOC(=O)C(=Cc1cc(=O)c(OC)co1)C(=O)OCC | . | . | 2 | 85* | . | .
CC(C)(C)c1ccc(OCCCC(=O)NC2=NCCS2)cc1 | 11 | 30 | -1 | 36* | 35 | 15
CC(=O)Nc1nnc(CCS(=O)(=O)c2ccc(C)cc2)s1 | 14 | 3 | 23* | . | -6 | 5
Fc1cc(F)c(C2SCCN2C(=S)Nc2cccc(C(F)(F)F)c2)c(F)c1 (stereo unspecified) | -167 | 6 | -3 | 37* | -1 | -67
COc1ccc(/C=N\NC(=O)COc2ccc(C(C)(C)C)cc2)cc1Cn1nc(C)cc1C | 0 | -9 | -5 | 38* | 18 | 0
CNC(=O)Nc1cccc2cccnc12 | -7 | -12 | 5 | 44* | -5 | 8
COc1ccc(CCNc2oc(Cc3cccc4ccccc34)nc2C#N)cc1OC | 22 | 34 | 1 | -10 | 14 | 18
Cc1ccc(S(=O)(=O)NCCNS(=O)(=O)c2ccc(C)cc2)cc1 | 7 | 10 | 338* | 13 | 4 | 11
Cc1cc(C)n(-c2ccc(C(=O)NCc3ccc(F)cc3)cc2)n1 | -9 | 10 | 1 | 29* | 10 | 14
Cc1ccc(SCC(=O)NCCSC(C)(C)C)cc1 | -18 | 9 | 19* | 2 | 6 | 11
Cc1ccc(S(=O)(=O)NNC(=O)c2snnc2C)cc1 | 10 | 6 | -2 | 37* | -9 | 12
COc1cc2c(cc1OC)[C@@H](NC(=O)C(C)C)[C@H](OCc1ccccc1)C2 | -8 | 4 | 1 | . | . | 20
CC(=O)/C(N=Nc1ccc(C(=O)O)cc1)=C(\C)O | 13 | 9 | 1 | 43* | 22 | 18
Cc1cc(C)n(-c2ccc(C(=O)NCC(c3ccco3)N3CCCC3)cc2)n1 (stereo unspecified) | -2 | 7 | 16* | . | 15 | 2

Source: PubChem BioAssay (several laboratories)
